Experimental data published in PubChem BioAssay AID652208 (Broad Institute, 2013).
Entries with a potency or affinity are not part of this list. Activity calls are given as the source filed them.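 How the source made its calls: active means Loss of cell signal with fitted half-effect dose at or below twice the top valid tested dose; inconclusive means Poor fit, or flat fit from -70 to -30 percent; inactive means Half-effect above limit, rising signal, or flat within 30 percent.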

assay: HEK293T cell cytotoxicity, dose response, cytotoxicity control for HIV Vif inhibitor project, cherry-picks (AID 652208); conditions: HEK293T viability, CellTiter-Glo luminescence, 24 h; series mostly up to 26 µM

Compound | outcome
CCc1ccc(S(=O)(=O)Nc2ccc(-c3ccc4nnc(C)n4n3)cc2)s1 | inactive
COc1cc(/C=C/C(=O)OCC(=O)N2CCCc3ccccc32)ccc1O | inactive
COc1ccc(-c2ccc3c(N)c(C(=O)c4ccc(OC)c(OC)c4)sc3n2)cc1 | inactive
FC(F)(F)c1nnc2c3ccccc3c(Cl)nn12 | inactive
COCCNCC(=O)Nc1nc(C)cs1 | inactive
CCn1c(SCc2nc3ccccc3c(=O)[nH]2)nc2ccccc2c1=O | inactive
COc1ccc(CNC(=O)Nc2cccs2)cc1OC | inactive
COc1ccccc1N1C(=O)c2cccc3c(N(C)CCO)ccc(c23)C1=O | inactive
O=C(c1cc(Cl)c(=O)n(Cc2ccccc2)c1)N1CCOCC1 | inactive
Cc1cc(-c2nnc(SCC(=O)c3ccc(Cl)cc3)o2)no1 | inactive
CCN1C(=O)c2cccc3c(S(=O)(=O)Nc4ccccc4O)ccc1c23 | inactive
CCN1C(=O)NC(c2ccccc2)C1=O (stereo not drawn) | inactive
CC(C)OC(=O)c1cn(-c2ccccc2)nc1-c1ccc2c(c1)OCCO2 | inactive
Cc1cc(C)c2nc3sc(C(=O)N4CCOCC4)c(N)c3cc2c1 | inactive
CCC(=O)Nc1ccc(-c2cc3ccccc3oc2=O)cc1 | inactive
CCN1C(=O)c2cccc3c(S(=O)(=O)Nc4nc(C)cs4)ccc1c23 | inactive
COc1ccc(-c2cc(C(=O)Nc3cnn(Cc4ccccc4C)c3)no2)cc1OC | inactive
CN(C)c1ccc(/C=C2\SC(N3CCCCC3)=NC2=O)cc1 | inactive
CCCn1c(=O)c(C(=O)Nc2ncccc2O)c(O)c2ccccc21 | inactive

Compound | outcome
CCOC(=O)C[C@@H](C#N)NC(=O)[C@@H]1CCCN1C(=O)[C@@H](NC(=O)c1ccc(N)c(Cl)c1)C(C)(C)C | inactive
O=C(O)/C=C/C(=O)Nc1cccc(C(F)(F)F)c1 | inactive
CC1CN(S(=O)(=O)c2cccc(C(=O)N3CCC(C(N)=O)CC3)c2)CC(C)O1 (stereo not drawn) | inactive
Cc1nnc(NC(=O)Cn2nc(C)c3ccccc3c2=O)s1 | inactive
Cc1nc(NC(=O)C(C)Oc2cccc(Cl)c2)sc1C(=O)N(C)C (stereo not drawn) | inactive
CCNC(=O)[C@H]1O[C@@H](n2cnc3c(N)nc(NCCc4ccc(CCC(=O)O)cc4)nc32)[C@H](O)[C@@H]1O | inactive
Cc1ccnc(SCC(=O)n2c3c(c4ccccc42)CC(C)CC3)n1 (stereo not drawn) | inactive
COc1ccccc1C1C2=C(COC2=O)Nc2cc3c(cc21)OCO3 (stereo not drawn) | inactive
O=C(CN(C(=O)c1csnn1)c1ccc(F)cc1)NCc1ccc2c(c1)OCO2 | inactive
CCc1nn(-c2cc(Oc3cccc4ccccc34)nc(-c3ccccc3)n2)c(N)c1C#N | inactive
c1ccc(-c2cn3nc(-c4ccccc4)c(-c4ccccc4)nc3n2)cc1 | inactive
Nc1nonc1-c1nc2ccccc2n1CC(=O)NC1CCCC1 | inactive
CCOC(=O)C1=C(C)NC(=O)NC1 | inactive
CCOC(=O)c1c(NC(=O)CCC(=O)N2CCOCC2)sc2c1CC(C)(C)OC2 | inactive
COc1cccc(CNc2ccc3c(c2)CCC3)c1 | inactive
COc1ccc(C(=O)NC2CC3CCCC(C2)N3Cc2ccccc2)cc1OC (stereo not drawn) | inactive
C=CCn1c(O)c(C2=c3ccccc3=NC2=O)s/c1=N/c1nccs1 | inactive
N#Cc1cc2c(=O)n3ccccc3nc2n(-c2ccccc2Cl)c1=O | inactive
CC(OC(=O)c1c[nH]c2ccccc12)C(=O)N1CCCC1 (stereo not drawn) | inactive
